Measured values published in PubChem BioAssay AID1159580 (chemical genetic matrix, 2015).
Where “and” joins values, the source holds several entries; their conditions need not be identical. Equal values may be shown once. About 2,000 (36%) of roughly 5,500 compounds were called active. About 18% were inconclusive and are not listed. Cut-off read from the data, not from the text of the source: active = normalized growth mostly below about 0.91 (no sharp cut-off); inconclusive = no clear call, values can overlap the other calls; inactive = mostly above about 0.92. The list shows a part of the results.

Assay: chemical genetic growth profiling, strain panel (AID 1159580);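 note: tested at 20 µM; growth read once vehicle control cultures reached saturation at 30 °C; 1 = growth at the plate median or of vehicle wells; lower values mean less growth of the strain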
Settings: S. cerevisiae deletion strains, growth OD

Measured: normalized growth

CN1CCC(=C2c3ccccc3CC(=O)c3sccc32)CC1
inactive: locus YAL013W, strain DEP1, hits give low values 1.01 | locus YAL021C, strain ccr4, hits give low values 0.985 | locus YAL026C, strain drs2, hits give low values 0.981 | locus YAL030W, strain snc1, hits give low values 0.975 | locus YAL040C, strain CLN3, hits give low values 0.992 | locus YBL061C, strain skt5, hits give low values 0.981 | locus YBR009C, strain hhf1, hits give low values 1.02 | locus YBR021W, strain FUR4, hits give low values 1.01 | locus YBR023C, strain chs3, hits give low values 0.986 | locus YBR171W, strain sec66, hits give low values 0.964 | locus YBR229C, strain ROT2, hits give low values 0.999 | locus YBR231C, strain swc5, hits give low values 0.964 | locus YBR279W, strain paf1, hits give low values 0.994 | locus YCL011C, strain gbp2, hits give low values 0.989 | locus YCL016C, strain dcc1, hits give low values 1.04 | locus YCL029C, strain bik1, hits give low values 1.02 | locus YCL061C, strain MRC1 (second series), hits give low values 1 | locus YCL069W, strain vba3, hits give low values 0.983 | locus YCR088W, strain abp1, hits give low values 0.973 | locus YDL005C, strain med2, hits give low values 0.991 | locus YDL035C, strain GPR1, hits give low values 1.02 | locus YDL040C, strain nat1, hits give low values 0.984 | locus YDL074C, strain BRE1, hits give low values 1.02 | locus YDL101C, strain DUN1, hits give low values 1.02 | locus YDL134C, strain PPH21, hits give low values 1.01 | locus YDL185W, strain tfp1, hits give low values 1.01 | locus YDL192W, strain arf1, hits give low values 1.01 | locus YDR001C, strain nth1, hits give low values 0.957 | locus YDR069C, strain doa4, hits give low values 0.954 | locus YDR101C, strain arx1, hits give low values 1.01 | locus YDR137W, strain rgp1, hits give low values 0.974 | locus YDR150W, strain NUM1, hits give low values 1 | locus YDR159W, strain sac3, hits give low values 1.03 | locus YDR162C, strain NBP2, hits give low values 1.01 | locus YDR195W, strain ref2 0.895 | locus YDR297W, strain sur2, hits give low values 0.982 | locus YDR318W, strain mcm21, hits give low values 1.02 | locus YDR334W, strain swr1, hits give low values 0.928 | locus YDR335W, strain msn5, hits give low values 0.977 | locus YDR363W, strain ESC2, hits give low values 0.985 | locus YDR388W, hits give low values 1.01 | locus YDR392W, strain spt3, hits give low values 1.04 | locus YDR502C, strain sam2, hits give low values 1.01 | locus YEL003W, strain gim4, hits give low values 0.986 | locus YEL037C, strain rad23, hits give low values 0.99 | locus YEL061C, strain CIN8 (second series), hits give low values 0.966 | locus YEL061C, strain CIN8, hits give low values 1.01 | locus YER002W, strain NOP16, hits give low values 0.993 | locus YER015W, strain faa2, hits give low values 1.01 | locus YER016W, strain bim1, hits give low values 1 | locus YER110C, hits give low values 1.01 | locus YER111C, strain swi4, hits give low values 0.972 | locus YER155C, strain BEM2 (second series), hits give low values 0.927 | locus YER155C, strain BEM2, hits give low values 1 | locus YER167W, strain BCK2, hits give low values 1 | locus YFR010W, strain ubp6, hits give low values 0.958 | locus YGL078C, strain dbp3, hits give low values 1.01 | locus YGL086W, strain mad1, hits give low values 0.994 | locus YGL167C, strain pmr1, hits give low values 0.964 | locus YGL173C, strain kem1, hits give low values 0.984 | locus YGL227W, strain vid30, hits give low values 0.984 | locus YGL240W, strain doc1, hits give low values 0.957 | locus YGL248W, strain PDE1, hits give low values 1.01 | locus YGL253W, strain hxk2, hits give low values 1 | locus YGR078C, strain PAC10, hits give low values 1.01 | locus YGR135W, strain pre9, hits give low values 1 | locus YGR229C, strain SMI1, hits give low values 0.999 and 0.99 | locus YGR252W, strain gcn5, hits give low values 0.962 | locus YHR013C, strain ard1, hits give low values 0.971 | locus YHR027C, strain rpn1, hits give low values 0.992 | locus YHR030C, strain SLT2, hits give low values 1.01 and 1.04 | locus YHR079C, strain IRE1 (second series), hits give low values 1.02 | locus YHR079C, strain IRE1, hits give low values 1.03 | locus YHR094C, strain hxt1, hits give low values 1.01 | locus YHR129C, strain ARP1, hits give low values 1 | locus YHR142W, strain chs7, hits give low values 0.99 | locus YHR200W, strain rpn10, hits give low values 1.02 | locus YIL066C, strain RNR3, hits give low values 1.01 | locus YIL073C, strain SPO22, hits give low values 1.06 | locus YIL125W, strain kgd1, hits give low values 0.998 | locus YIR030C, strain dcg1, hits give low values 1.01 | locus YJL092W, strain hpr5, hits give low values 0.977 | locus YJL095W, strain BCK1 (second series), hits give low values 0.973 | locus YJL095W, strain BCK1, hits give low values 1.02 | locus YJL115W, strain asf1, hits give low values 0.953 | locus YJL129C, strain trk1, hits give low values 0.969 | locus YJL134W, strain LCB3, hits give low values 1.01 | locus YJL154C, strain vps35, hits give low values 0.968 | locus YJL164C, strain tpk1, hits give low values 1.02 | locus YJL166W, strain qcr8, hits give low values 0.95 | locus YJL168C, strain set2, hits give low values 1.01 | locus YJL187C, strain SWE1 (second series), hits give low values 1.02 | locus YJR043C, strain POL32, hits give low values 1.02 | locus YJR066W, strain TOR1, hits give low values 0.989 | locus YJR075W, strain HOC1, hits give low values 1.01
